Laboratory results taken from PubChem BioAssay (NCI).
This is part of a sample that, as a whole, favours compounds with a hit. Of some 83,000 tested, about 20% had one in any assay.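 Results are percent growth after 48 hours of single-concentration exposure. 100 means growth as in untreated cells, lower positive values show inhibition; negative values down to -100 show cell death.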 A number with no mark means an inactive call. Calls of active or inactive are those of the source. How the source made its calls: active means growth percent below 10; inactive means the rest.

Tests used:
Assay in all cases: NCI-60 one-dose screen, 48 h (100 = growth as untreated, 0 = no growth, -100 = all killed)
Settings in all cases: 10 µM unless noted
[1] = tested on: SK-MEL-2 melanoma
[2] = tested on: EKVX NSCLC
[3] = tested on: SN12C renal
[4] = tested on: UO-31 renal
[5] = tested on: TK-10 renal
[6] = tested on: ACHN renal
[7] = tested on: A498 renal
[8] = tested on: CCRF-CEM leukemia
[9] = tested on: MOLT-4 leukemia
[10] = tested on: SR leukemia
[11] = tested on: RPMI-8226 leukemia
[12] = tested on: OVCAR-8 ovarian
[13] = tested on: OVCAR-5 ovarian
[14] = tested on: OVCAR-4 ovarian
[15] = tested on: SK-OV-3 ovarian
[16] = tested on: IGROV1 ovarian
[17] = tested on: OVCAR-3 ovarian
[18] = tested on: HS 578T breast
[19] = tested on: NCI/ADR-RES ovarian
[20] = tested on: T-47D breast

SMILES | growth [1] [%] | growth [2] [%] | growth [3] | growth [4] | growth [5] | growth [6] | growth [7] | growth [8] | growth [9] | growth [10] | growth [11] | growth [12] | growth [13] [%] | growth [14] | growth [15] [%] | growth [16] | growth [17] | growth [18] | growth [19] [%] | growth [20]
CCCCC1=c2c([nH]c3ccc(OC)cc23)=NC2C=CC=NC12 (stereo not given) | 110 | 84.3 | 88.5% | 75% | 115% | 91.2% | 94.9% | 91.5% | 69.5% | 45% | 56.8% | 101% | 106 | 80.3% | 113 | 69.9% | 114% | 92.3% | 96.6 | 38.8%
C(=C\c1cn(-c2ccccc2)nc1-c1ccccc1)/c1nnc(-c2c[nH]c3ccccc23)o1 | 86 | 50.8 | 27.9% | 73.2% | 22.8% | 40% | 109% | 78.8% | 69.4% | 48.1% | 40.8% | 35.2% | 93.3 | 47.9% | 91.8 | 59.2% | 20.9% | 44.7% | 51.8 | 55.5%
O=C1CCC23OC(C(O)c4ccccc4N12)C1C(Br)=NOC13 (stereo not given) | 108 | 99.7 | 90.7% | 87.2% | 98.5% | 104% | 108% | 103% | 103% | 102% | 98.7% | 103% | 97.7 | 95.4% | 99 | 106% | 105% | 106% | 106 | 102%
COc1cccc(NC(=O)Nc2ccc(Oc3ncnc4[nH]c(C)c(C)c34)cc2)c1 | 100 | 102 | 74.5% | 86.1% | 114% | 73.6% | 106% | 76.4% | 56.9% | 10.5% | 72.4% | 77% | 129 | 99.2% | 107 | 52% | 103% | 84.8% | 83.5 | 95.2%
O=C(CN1N=C(c2ccc(F)cc2)CCC1=O)Nc1nccs1 | 101 | 98.3 | 96.9% | 87.6% | -95.6% (active) | 107% | 84.1% | 94% | 97.5% | 92.8% | 103% | 98.6% | 107 | 97.6% | 97.7 | 100% | 113% | 100% | 109 | 83.7%
Cc1cccc2nc3c(n12)C(=O)C(=O)c1ccccc1-3 | 81.2 | 64.1 | 37.1% | 55.8% | 125% | 69.4% | 81.3% | 91.9% | 81.1% | 88.2% | 44.9% | 46.9% | 104 | 83.1% | 79.5 | 44.7% | 54% | 75.2% | 50.3 | 62.5%
C=C1C(=O)O[C@H]2[C@H]1CC/C(COC(=O)/C=C/c1cccnc1)=C\CC[C@@]1(C)O[C@@H]21 | 75.2 | 43.4 | 16.8% | 24.9% | 25.1% | -11.4% (active) | 92.4% | -7.32% (active) | 8.45% (active) | 6.38% (active) | 2.83% (active) | 40.6% | 59.1 | 32.4% | 80.2 | 36.7% | -6.31% (active) | 62.8% | 54.5 | 23%
NC(=O)c1ccc(C2C3=C(CCCC3=O)OC3=C2C(=O)c2ccccc2C3=O)cc1 (stereo not given) | 20.6 | 24.6 | -3.43% (active) | 90.6% | 98.2% | 27.9% | 131% | 15% | -17.4% (active) | 8.38% (active) | 18.6% | -1.42% (active) | 96.4 | -12.8% (active) | 104 | 8.86% (active) | -20.4% (active) | 67.1% | 79.8 | -1.02% (active)
CNS(=O)(=O)c1cccc(-c2ccc3c4c(n(C)c(=O)c3c2)-c2ccccc2C4=O)c1 | 113 | 51.7 | 19.5% | 35.4% | 85.5% | 0.944% (active) | 72.1% | 6.13% (active) | -1.83% (active) | 3.35% (active) | 30.5% | 43.9% | 95.2 | 92.1% | 71.8 | 60.8% | 82.6% | 94.5% | 70.7 | 47%
COC(=O)/C=C1\SC(=Nc2cccc(Cl)c2)N(CCc2c[nH]c3ccccc23)C1=O | 40.6 | 71.9 | 44.5% | 58.5% | 73.4% | 63.9% | 61.5% | 5.03% (active) | -17.6% (active) | -7.91% (active) | -25% (active) | 51.4% | 73.6 | 62% | 83.8 | 53.7% | 33.3% | 67.4% | 52.4 | 11.9%
Cc1c(Cl)cccc1NC(=O)c1sc2nc3c(cc2c1N)CCCCC3 | 48.5 | 42.2 | 44.9% | 55.2% | 65.6% | 62.5% | -3.71% (active) | 9.59% (active) | 14.4% | 12.8% | 22.2% | 31.5% | 58.3 | 59.2% | 47.8 | 54.9% | -3.42% (active) | 38% | 19.7 | 44%
C#Cc1ccccc1NC(=O)c1sc2nc3c(cc2c1N)CCCCCC3 | 85.4 | 69.5 | 58.5% | 50.1% | 63.2% | 31.1% | 68.5% | 60.7% | 67.1% | 12.3% | 56.4% | 75.7% | 93.1 | -19% (active) | 36.9 | 74.5% | 30.9% | 8.22% (active) | 67.4 | 49.7%
CN(C)CCCn1c2c(c3cc(-c4cccc(S(N)(=O)=O)c4)ccc3c1=O)C(=O)c1ccccc1-2 | 124 | 88.6 | 78.3% | 72.9% | 99.5% | 57.2% | 96.4% | 18.8% | 8.99% (active) | -5.99% (active) | 70.3% | 56% | 97.7 | 82.3% | 67.8 | 66.7% | 87.8% | 99.6% | 70.6 | 74.7%
Cc1ccc(C(=O)/C(=C/c2ccc([N+](=O)[O-])cc2)S(=O)Cc2ccccc2)cc1 (stereo not given) | 57.9 | 30.3 | -41.1% (active) | -83.7% (active) | 6.85% (active) | -52.8% (active) | 41% | 6.67% (active) | 1.79% (active) | 0.101% (active) | -13% (active) | 18.5% | 39.5 | 35% | 80.2 | -7.98% (active) | 0.0452% (active) | -2.56% (active) | 14.3 | -38.3% (active)
